TDP1 cell noCPT – qHTS for Inhibitors of human tyrosyl-DNA phosphodiesterase 1 (TDP1): qHTS in cells in absence of CPT. DT40 Tdp1-/- hTDP1 cells, no CPT, ATP luminescence, 48 h. Potency, µM (highest dose often 46.2 µM), hits mostly inhibitors. actives 15% (n = 420,000). AID 686978, 2013; also: nearly all actives have a fitted effect of over 55% in size
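Readout: luminescence from CellTiter-Glo after 30 min in the dark at RT. Cells: DT40 Tdp1-/- with stable hTDP1, 400/well. Exposure: compounds alone, ≥48 hr, 37 °C.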
DT40 TDP1 CPT – DT40-hTDP1 cell growth loss with CPT; AID 686979; Potency, µM (doses to about 46.2 µM), most hits filed as inhibitors; actives 12% (n = 420,000); chicken DT40 Tdp1-/-;hTDP1 cells + 20 nM CPT, ATP luminescence, 48 h; also: nearly all actives have a fitted effect of over 55% in size
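Chicken DT40 Tdp1-/- cells stably complemented with human TDP1 were seeded at 400 cells/well in medium containing 20 nM camptothecin, exposed to pin-transferred compounds, and grown at 37 °C for at least 48 hr. Viability was read as ATP luminescence.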
HT1080-NT tox – kills 2HG-producing HT-1080-NT fibrosarcoma cells; AID 686970; actives 1.6% (n = 360,000); Potency, µM (series often up to 46.1 µM), usual class: cytotoxic; HT-1080-NT fibrosarcoma viability, CellTiter-Glo ATP luminescence, 48 h;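 also: NT is the 2HG producing partner of a matched IDH1 knockdown line; nearly all actives have a fitted effect of over 55% in size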
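A 48-hour cytotoxicity screen used HT-1080-NT cells plated 2 hours before compound delivery. ATP-based CellTiter-Glo luminescence measured viability, normalized to DMSO and no-cell controls.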
IL-1B inflam inh – inhibitors of inflammasome signaling (IL-1 beta secretion). activity change, % at 57.5 µM. actives 4.7% (n = 360,000). AID 743279. THP-1 LPS/ATP IL-1B secretion, AlphaLISA, 16 h; active compounds read low; in the data active = activity change below about -50%; inconclusive = mostly about -30% to -49%
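Secreted IL-1B measured by AlphaLISA bead assay after 16 h compound exposure of THP-1 cells; compounds (final up to 57.5 uM) added 1 h before LPS (250 ng/mL) and ATP (1.25 mM) stimulation; lower signal means less secretion.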
HT1080 IDH1KD tx – HT-1080 IDH1 knockdown cell toxicity (counter line); HT-1080 IDH1 knockdown viability, ATP luminescence, 48 h; Potency, µM (highest dose often 46.1 µM), hits mostly cytotoxic; actives 2% (n = 360,000)
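Cytotoxicity counter-line: IDH1KD HT-1080, 48 h, CellTiter-Glo. Curves classed by r2, magnitude and activity.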
Of the large screens only hits and unclear results are named; the others gave an inactive call. This is a sample that favours compounds with a hit; in the whole collection about 19% have one here. Unless noted, calls follow the shape of the dose curve; as a rule, active = well fitted curve in the direction sought with a large enough effect; inconclusive = small, poorly fitted or top-dose-only effect, or another doubt; inactive = no such curve, though single readings can be large; an effect the other way counts as inactive or inconclusive.

COc1ccccc1N1CCN(C(=O)C(Sc2ccccc2)c2ccccc2)CC1 (centres undefined)	TDP1 cell noCPT inconclusive, DT40 TDP1 CPT 18µM, HT1080-NT tox inconclusive, IL-1B inflam inh inconclusive, HT1080 IDH1KD tx inconclusive
COc1ccc(C[C@@H]2CN3C(=NC[C@@H]3C)N2CCNC(=O)c2ccc(C)c(Br)c2)cc1	TDP1 cell noCPT 13µM, DT40 TDP1 CPT 23.1µM, IL-1B inflam inh inconclusive
CN(Cc1ccccc1)C(=O)c1cc2ccccc2o1	none
COc1cccc(C(=O)Nc2ccc3c(c2)OC[C@H](C)N(C(=O)C2CCCC2)C[C@@H](C)[C@@H](OC)CN(C)C3=O)c1	TDP1 cell noCPT inconclusive, DT40 TDP1 CPT inconclusive
CC(=O)c1cccc(CN2CCCC(CCC(=O)NCc3ccc(F)c(F)c3)C2)c1 (centres undefined)	none
Cc1ccc(C(=O)C(C)OC(=O)c2cc3cc([N+](=O)[O-])ccc3oc2=O)cc1 (centres undefined)	HT1080 IDH1KD tx 11.2µM
COc1ccc(CCn2c(=O)c3cccnc3n(Cc3cccc([N+](=O)[O-])c3)c2=O)cc1OC	none
CCOc1ccc(NC(=O)CSc2nnc3c(n2)[nH]c2ccc(S(=O)(=O)N4CCCCC4)cc23)cc1	TDP1 cell noCPT 15.8µM, DT40 TDP1 CPT 12.6µM, HT1080-NT tox inconclusive, HT1080 IDH1KD tx inconclusive (no result: IL-1B inflam inh)
CC(=O)c1c(C)[nH]c(C(=O)CSc2ncnc3sc(-c4ccccc4)cc23)c1C	TDP1 cell noCPT inconclusive, DT40 TDP1 CPT 9.2µM, HT1080 IDH1KD tx inconclusive
Cc1nc(Nc2cccc(F)c2)c2oc3ccccc3c2n1	TDP1 cell noCPT inconclusive, DT40 TDP1 CPT inconclusive
COc1cccc(NS(=O)(=O)c2ccc3c(c2)NC(=O)C(C)S3)c1 (centres undefined)	TDP1 cell noCPT inconclusive, DT40 TDP1 CPT inconclusive
CCOc1cc(/C=C2\NC(=O)NC2=O)ccc1OC(C)C(=O)O (centres undefined)	TDP1 cell noCPT inconclusive
N#CC1CC(c2ccccc2)Nc2cc(Cl)ccc2N1 (centres undefined)	TDP1 cell noCPT 10µM, DT40 TDP1 CPT 16µM, HT1080-NT tox inconclusive, HT1080 IDH1KD tx inconclusive
O=C(/C=C/c1c[nH]c2ccccc12)c1ccccc1	TDP1 cell noCPT inconclusive, DT40 TDP1 CPT 21µM
CCOc1ccccc1CNC(=O)CN1C(=O)CCc2cc(S(=O)(=O)N3CCCCC3)ccc21	TDP1 cell noCPT 21µM, DT40 TDP1 CPT inconclusive (no result: HT1080-NT tox, IL-1B inflam inh, HT1080 IDH1KD tx)
CCOC(=O)c1ccccc1N/C=C/C(=O)c1cccs1	TDP1 cell noCPT 20.6µM, DT40 TDP1 CPT inconclusive
Cc1ncoc1C(=O)Nc1ncc([N+](=O)[O-])s1	TDP1 cell noCPT inconclusive, DT40 TDP1 CPT inconclusive
CCC(=O)N1CCc2cc(S(=O)(=O)NCCC(=O)Nc3ccc(C)cc3C)ccc21	TDP1 cell noCPT 23µM, DT40 TDP1 CPT inconclusive (no result: HT1080-NT tox, IL-1B inflam inh, HT1080 IDH1KD tx)
COc1ccc(-c2nc3cnc(Nc4cccc(OC)c4)nc3n(C3CC3)c2=O)cc1	none (no result: HT1080-NT tox, IL-1B inflam inh, HT1080 IDH1KD tx)
Cc1oc2ncn(CC(C)C)c(=O)c2c1C(=O)NCCCN1CCCCC1	none (no result: HT1080-NT tox, IL-1B inflam inh, HT1080 IDH1KD tx)
O=C(Nc1cc(C(F)(F)F)ccc1Cl)c1cc(-c2cccs2)nc2ccccc12	none (no result: HT1080-NT tox, IL-1B inflam inh, HT1080 IDH1KD tx)
O=C(Cc1ccc(F)cc1)N1CCC(CC2CC(c3ccc(Cl)cc3)=NO2)(C(=O)NCC2CCCCC2)CC1 (centres undefined)	TDP1 cell noCPT inconclusive, DT40 TDP1 CPT inconclusive, IL-1B inflam inh -55
C[C@@H]1CN=C2N(CCNC(=O)CCC3CCCCC3)[C@H](Cc3ccc(O)cc3)CN21	TDP1 cell noCPT 16.4µM, DT40 TDP1 CPT 13µM
CC(C)(C)c1ccc(C(=O)NC(=S)NNC(=O)c2cccs2)cc1	TDP1 cell noCPT 13µM, DT40 TDP1 CPT 23µM, HT1080-NT tox inconclusive, HT1080 IDH1KD tx inconclusive
Cc1ccc(C2(C)NC(=O)N(CC(=O)N(C)CC(=O)Nc3cccc4ccccc34)C2=O)cc1 (centres undefined)	none
NC(Cc1ccc(F)cc1)c1csc(Nc2cc(Oc3ccccc3)ncn2)n1 (centres undefined)	TDP1 cell noCPT inconclusive, DT40 TDP1 CPT inconclusive, HT1080-NT tox inconclusive, IL-1B inflam inh -74.5, HT1080 IDH1KD tx 16.4µM
COc1ccc(CC(N)c2csc(Nc3cc(Oc4ccccc4)ncn3)n2)cc1 (centres undefined)	TDP1 cell noCPT 11.6µM, DT40 TDP1 CPT 16.4µM, HT1080 IDH1KD tx inconclusive (no result: IL-1B inflam inh)
O[C@H]1C[C@H](c2ccc(Cl)cc2)N(CC2CCCCC2)C[C@@H]1n1cc(C2CC2)nn1	TDP1 cell noCPT 6.5µM, DT40 TDP1 CPT 5.8µM, HT1080-NT tox inconclusive, IL-1B inflam inh inconclusive, HT1080 IDH1KD tx inconclusive
COc1ccc2c(c1)CC/C(=C\c1ccc(OC)c(Cn3nc(C)cc3C)c1)C2=O	TDP1 cell noCPT 18µM, DT40 TDP1 CPT 16µM, HT1080-NT tox inconclusive, HT1080 IDH1KD tx inconclusive
CN(C)S(=O)(=O)N1CCN(c2ccnc3cc(Cl)ccc23)CC1	TDP1 cell noCPT 13µM, DT40 TDP1 CPT 23.1µM, IL-1B inflam inh inconclusive

From PubChem BioAssay
